“And” between values parts separate entries of the source, which are not always exact repeats. Equal values may be shown once. About 5,100 (32%) of roughly 16,000 compounds were called active. Another 25% or so got no clear call; they are omitted. This is one part of the list. A number with no mark means an inactive call. Calls come from the whole dose curve; as a rule, active = well fitted curve in the direction sought with a large enough effect; inconclusive = small, poorly fitted or top-dose-only effect, or effect the other way; inactive = no such curve, though single readings can be large or run the other way.
% is set by controls: 0 for no effect and ±100 for the full control effect.

For this assay, the target named is Cytochrome P450 3A4 (Homo sapiens) (UniProt P08684). In words: Cytochrome panel assay with activity outcomes. The settings on record: recombinant CYP, pro-luciferin dealkylation, luminescence, p450-cyp3a4; series mostly up to 57.1 µM; activity, negative = inhibition: at the top concentration.
Cytochrome P450 3A4 (Homo sapiens), sequence (P08684 whole entry, looked up): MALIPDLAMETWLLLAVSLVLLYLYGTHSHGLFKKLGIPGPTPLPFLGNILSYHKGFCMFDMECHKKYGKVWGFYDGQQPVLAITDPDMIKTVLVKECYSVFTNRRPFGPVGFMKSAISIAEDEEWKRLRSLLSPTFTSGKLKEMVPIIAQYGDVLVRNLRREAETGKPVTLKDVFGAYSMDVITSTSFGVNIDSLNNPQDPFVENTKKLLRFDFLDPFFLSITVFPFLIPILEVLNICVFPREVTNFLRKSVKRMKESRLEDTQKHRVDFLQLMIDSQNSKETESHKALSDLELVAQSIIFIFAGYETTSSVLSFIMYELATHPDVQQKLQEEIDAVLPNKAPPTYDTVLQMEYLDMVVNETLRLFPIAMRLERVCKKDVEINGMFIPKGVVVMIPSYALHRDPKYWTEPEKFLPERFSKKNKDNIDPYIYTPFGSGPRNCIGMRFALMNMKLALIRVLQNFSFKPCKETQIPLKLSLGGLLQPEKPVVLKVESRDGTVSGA
As for `CN(C)c1ncc2nc(-c3ccc(F)cc3)c(=O)n(CCC#N)c2n1`, the “activity, negative = inhibition” value is -6.39%. Regarding `OC[C@@H]1NC[C@@H](O)[C@@H](O)[C@H]1O`, the “activity, negative = inhibition” value is -1.36%. Take `CC1(CCC(=O)OC2CCCCC2)OCCO1`: the activity, negative = inhibition was -7.62% [at 11.4 µM]. As for `C=Cc1c(C)c2cc3[nH]c(cc4nc(cc5nc(cc1[nH]2)C(C)=C5CCC(=O)O)C(CCC(=O)O)=C4C)c(C)c3C=C`, the “activity, negative = inhibition” value was -10.4%. Same read-out and setting: the value for `Cc1noc(C)c1C(=O)N1CCC2(CCN(C(=O)NC(C)C)CC2)CC1` was -8.24%. With `CN1CCN(NC(=O)CN2C(=O)/C(=C/c3c(Cl)cccc3Cl)SC2=S)CC1`, the half-maximal activity concentration (AC50) is 14.1 µM (active). For the molecule `O=C(O)C1=C/C(=C(/c2ccccc2)c2cc(C(=O)O)c(O)c3ccccc23)c2ccccc2C1=O`, the activity, negative = inhibition is 6.76% [at 11.4 µM] and -24.1% [at 11.4 µM]. Turning to `CCOc1ccc(/C(O)=C2/C(=O)C(=O)N(CCCn3ccnc3)C2c2cccs2)cc1Cl` (stereo not given), the concentration at half-maximal activity (AC50) is 0.282 µM (active). In the case of `COC(=O)[C@@]1(Cc2ccccc2)[C@H]2c3cc(C(=O)N4CCCC4)n(CC4CC4)c3C[C@H]2CN1C(=O)c1ccccc1`, the AC50 is 3.16 µM (active). Consider `COc1cccc(-c2nc(N(C)Cc3ccco3)c3ccccc3n2)c1`, for which the AC50 was 10 µM (active).

With `CC(=O)c1cccc(NC(=O)Cc2ccc3c(c2)CCCC3)c1`, the “activity, negative = inhibition” value was -26.1%.

For the molecule `CN1CCN(c2ncc3nc(-c4ccccc4)c(=O)n(Cc4ccc(F)cc4)c3n2)CC1`, the “activity, negative = inhibition” value was -3.42%.

Regarding `Cc1noc(C)c1-c1nc(Nc2ccc(F)cc2)c2ccccc2n1`, the “activity, negative = inhibition” value is -19.8%. As to `COc1ccc(-c2ccc(C(=S)N3CCN(C(C)=O)CC3)o2)cc1`, the AC50 is 25.1 µM (active). Still for that read-out and setting: for `N#C/C(=C\c1cc(Cl)cc(Cl)c1O)C(=O)NC1CCCCC1` the value was 15.8 µM (active).

`COc1cccc(-c2cc(NCc3cccs3)ncn2)c1`: the AC50 was 7.94 µM (active). For `Cc1nc2cnc(N3CCNCC3)nc2n(Cc2ccc(F)cc2)c1=O`, the AC50 is 15.8 µM (active). For the molecule `COc1ccc(C(=O)NNC(=S)NC(=O)c2ccco2)cc1`, the activity, negative = inhibition is 9.96% [at 2.29 µM]. Turning to `O=c1cnc2cnc(Nc3ccccc3)nc2n1CCc1ccccc1`, the “activity, negative = inhibition” value is -18.6%. For the molecule `O=c1c(-c2ccc(F)cc2)nc2cnc(N3CCNCC3)nc2n1Cc1cccs1`, the AC50 is 10 µM (active). Consider `COc1ccc(-c2ccc3c(n2)CCCN3C[C@H](O)CN2CCCc3nc(C)c(C)cc32)cc1`, for which the activity, negative = inhibition was -46.4% [at 11.4 µM]. With `Cc1cc2nc3[nH]c4c(Cl)cc(Cl)cc4c3nc2cc1C`, the activity, negative = inhibition is -18.7% [at 11.4 µM]. Same read-out and setting: the value for `O=C(c1cccc(F)c1)N1CCC2(CC1)CN(c1ccncc1)C2` was 22.2%. On to `Cc1ccc(NC(=O)/C(=C\c2ccc3c(c2)OCO3)NC(=O)c2ccco2)cc1`, for which the AC50 is 2.51 µM (active).

Regarding `C#CCSc1nc(Cc2ccc(Cl)cc2)nc2ccccc12`, the AC50 was 15.8 µM (active). With `CC(C)CCn1nnnc1C(c1ccc(F)cc1)N1CCN(C(=O)c2ccco2)CC1` (stereo not given), the AC50 is 7.94 µM (active). As to `Cn1cccc1C(=O)N1CCC2(CCCN(c3ncccn3)C2)CC1`, the “activity, negative = inhibition” value was -4.9%. As for `CCCCC(=O)Nc1ccc(C)c(O)c1`, the activity, negative = inhibition was 9.17% [at 2.29 µM].

`c1ccc(-c2nc(CSc3n[nH]c(-c4cccs4)n3)cs2)cc1`: the concentration at half-maximal activity (AC50) was 6.31 µM (active).

For the molecule `CCCC1CCC(c2ccc(C(N)=O)cc2)CC1` (stereo not given), the “activity, negative = inhibition” value was -23.3%. Regarding `O=C(Nc1ccc(Cl)cc1)c1cnc(-c2ccccc2)nc1-c1ccccc1`, the “activity, negative = inhibition” value was -16%. Turning to `O=c1[nH][nH]c(=S)c(=O)[nH]1`, the activity, negative = inhibition was -14.1% [at 11.4 µM].

For `C#CCSc1n[nH]c(-c2ccco2)n1`, the activity, negative = inhibition is -10.2% [at 11.4 µM].

Regarding `O=C(Nc1ccccc1)N1CC[C@@]2(CCCN(C(=O)c3ccco3)C2)C1`, the “activity, negative = inhibition” value was -27.6%.

On to `O=C(Nc1ccc(Cl)cc1)OCc1cc(-c2ccccc2Cl)on1`, for which the activity, negative = inhibition was 28.2% [at 2.29 µM]. Turning to `CN(C)c1ccc(-c2nc(-n3ccnc3)c3ccccc3n2)cc1`, the half-maximal activity concentration (AC50) was 0.631 µM (active). Regarding `CN(C)Cc1ccccc1-c1nc(NC2CC2)c2ccccc2n1`, the half-maximal activity concentration (AC50) was 15.8 µM (active). For the molecule `NNC(=O)[C@@H](O)[C@H](O)[C@H](O)CO`, the activity, negative = inhibition is 0.183% [at 11.4 µM]. For `c1cncc(-c2ccc3ncnc(NCCN4CCOCC4)c3c2)c1`, the AC50 was 12.6 µM (active). Turning to `Cc1nn(-c2ccccc2)c(-c2ccccc2)c1C(=O)O`, the “activity, negative = inhibition” value is -1.38%. Regarding `COc1ccc2c(c1)c(CC(=O)N1CCOCC1)c(C)n2C(=O)c1ccc(Cl)cc1`, the concentration at half-maximal activity (AC50) was 5.01 µM (active). Consider `c1ccc(-n2ncc3c2ncn2cnnc32)cc1`, for which the “activity, negative = inhibition” value was -14.2%. For the molecule `Cc1ccc(C(=O)NC(=S)Nc2cccc3nsnc23)cc1`, the “activity, negative = inhibition” value is -8.47%. On to `Cc1cc(OC(=O)c2ccc(Cl)cc2Cl)nc(C)n1`, for which the “activity, negative = inhibition” value is -8.46%. Take `CN(C(=O)c1cnc(N2CCN(c3ncccn3)CC2)c2ccccc12)c1ccc(Cl)cc1`: the activity, negative = inhibition was 28.1% [at 11.4 µM]. With `N[C@@H](C(=O)O)c1cc(O)ccc1Cl`, the AC50 is 15.8 µM (active). As for `CCCS(=O)(=O)N1CCCC(C(=O)NCCCN2CCN(c3cccc(Cl)c3)CC2)C1` (stereo not given), the “activity, negative = inhibition” value is -22.1%. For `N#Cc1cccc(-c2nccc(NCc3ccccc3)n2)c1`, the AC50 was 12.6 µM (active).

On to `COc1cccc(-c2ccc3ncnc(N(C)Cc4ccco4)c3c2)c1`, for which the AC50 was 12.6 µM (active). On to `O=C(O)CSCNC(=O)CC12CC3CC(CC(C3)C1)C2`, for which the AC50 was 0.224 µM (active).

The values are drawn from PubChem BioAssay AID1851 (National Center for Advancing Translational Sciences (NCATS), 2009).
